Compounds with a hit are over-represented: about 21% of the library has one in this group of screens.
HCV inhibitor: qHTS Assay for Inhibitors of Hepatitis C Virus (HCV); AID 651820, 2012; actives 3.4% (n = 340,000); Huh7.5.1 HCVcc-Cre infection, luciferase reporter, 44 h; Potency, µM (series often up to 41.8 µM), without a hit: top-dose activity change, negative = inhibition, hits mostly inhibitors; further: potency means the concentration at half of the fitted maximal effect; on the % scale 0 is the no-effect control and ±100 the full control effect
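Antiviral activity was scored by luciferase reporter output from cells infected with HCVcc-Cre (~0.5 moi) in presence of compound, 44 h infection period, cells seeded 1,000/well 4 h prior.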
Pf growth 96h: Primary qHTS for delayed death inhibitors of the malarial parasite plastid, 96 hour incubation; P. falciparum luciferase reporter growth, 96 h; AID 504834, 2011; actives 6.9% (n = 320,000); Potency, µM (top dose mostly 28.7 µM), without a hit: at the top dose activity change, negative = inhibition, actives largely listed as inhibitors; further: potency means the concentration at half of the fitted maximal effect; on the % scale 0 is the no-effect control and ±100 the full control effect
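Plates of compound plus infected erythrocytes (2% hematocrit, 0.05% parasitemia final) incubate 96 hours, 37 C, 5% CO2. Detection reagent added; reduced luminescence from the parasites' luciferase reporter flags inhibition.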
Shiga toxin inh: A qHTS for Small Molecule Inhibitors of Shiga Toxin; Vero cells, Shiga toxin protein synthesis inhibition reporter; inhibition, % at 38.7 µM; actives 9.2% (n = 290,000); AID 2315, 2010; in the data active means inhibition mostly above about 28%, no sharp cut-off; inactive means mostly below about 43%; further: 0% is about no effect
Pf growth 48h: Primary qHTS for delayed death inhibitors of the malarial parasite plastid, 48 hour incubation; P. falciparum luciferase growth in erythrocytes, 48 h; actives 5.9% (n = 310,000); Potency, µM (highest dose often 28.7 µM), for the others: top-dose activity change, negative = inhibition, most hits filed as inhibitors; AID 504832, 2011; further: potency means the concentration at half of the fitted maximal effect; on the % scale 0 is the no-effect control and ±100 the full control effect
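Luminescence readout; reporter = integrated firefly luciferase in P. falciparum. RBC culture at 2% hematocrit, 0.1% parasitemia final, 37 C/5% CO2; decreased signal taken as growth inhibition.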
CHX counter: Cycloheximide Counterscreen for Small Molecule Inhibitors of Shiga Toxin | AID 2314, 2010 | cell reporter, cycloheximide protein synthesis inhibition counterscreen | max response, % | actives 12% (n = 300,000); in the data active means max response mostly above about 13%, no sharp cut-off; inactive means mostly below about 14%; further: read at 38.3 µM for the half of the compounds with a filed dose; 0% is about no effect
AMA1-RON2 inh: qHTS for Inhibitors of AMA1-RON; Towards Development of Antimalarial Drug Lead: Primary Screen. AlphaScreen AMA1-biotinylated RON2 peptide binding. Potency, µM (doses to about 58.2 µM), for inactives: top-dose activity change, negative = inhibition, hits mostly inhibitors. actives 0.2% (n = 360,000);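 further: potency means the concentration at half of the fitted maximal effect; 0% = vehicle wells and -100% = peptide control; nearly all actives have a fitted effect of over 45% in size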
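AMA1 (3D7) with his tag at 25 nM final met compounds first, then biotinylated RON2 peptide at 25 nM; detection used donor plus acceptor beads, 10 µg/mL apiece, read by AlphaScreen after 30 min at room temperature.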
An asterisk follows results filed as active; i = inactive; u = inconclusive; x = not tested or not shown; [ ] = dose if it differs, or a comment. Unless noted, the call rests on the fitted dose curve; in most records, active means well fitted curve in the direction sought with a large enough effect; inconclusive means small, poorly fitted or top-dose-only effect, or another doubt; inactive means no such curve, though single readings can be large; an effect the other way counts as inactive or inconclusive.

SMILES	HCV inhibitor	Pf growth 96h	Shiga toxin inh	Pf growth 48h	CHX counter	AMA1-RON2 inh
Nc1ccc(CN2CCOCC2)cc1	21.0%	u	-6.7	11.2%	6.1	-6.2%
COc1cc(/C=N/Nc2ncc(C(F)(F)F)cc2Cl)cc(OC)c1OC	u	u	8.5	4.65µM*	-2.3	3.7%
Cc1[nH]n(-c2ccccc2)c(=O)c1/C=N/Nc1nncc(-c2ccccc2)n1	0.562µM*	0.586µM*	1.7	0.415µM*	-1.1	-93.1%
COc1cc(C(=O)ON=C2C3CC4CC(C3)CC2C4)cc(OC)c1OC	-25.1%	1.47µM*	-5.5	1.17µM*	-3.8	-5.5%
COCCCNC(=O)c1ccc2c(=O)n(Cc3ccc(OC)cc3)c(=O)[nH]c2c1	-13.2%	u	-3.9	-29.2%	5.2	37.2%
CCNC(=S)N/N=C(\C)c1cccc(C(F)(F)F)c1	u	11.7µM*	24.1	9.4%	17.0	29.4%
Cc1cc2[nH]c(=O)c3ccccc3n2n1	20.5%	44.0%	-12.0	14.6%	-2.5	3.2%
CN(Cc1nc2ccccc2c(=O)[nH]1)C(=O)C1CC(=O)N(c2cccc3ccccc23)C1 (centres undefined)	8.7%	x	x	x	x	25.8%
O=C(Nc1ccc2c(c1)OCCO2)C1CC(c2ccccc2Cl)=NO1 (centres undefined)	-2.2%	184.8%	117.2*	61.9%	60.5*	-5.0%
Clc1cccc(Cl)c1CNCCCSc1ncccn1	-1.2%	-27.1%	9.0	-11.0%	7.1*	0.8%
CC(C)C[C@H]1CNC(=S)N1C[C@H]1CCCN1C[C@H](Cc1ccccc1)N1C[C@H](Cc2ccc(O)cc2)N(CC2CCCCC2)C1=S	x	x	x	x	x	7.3%
CC1CCN(C(=O)CSc2nc3ccccc3[nH]2)CC1	21.1%	35.2%	65.7*	115.2%	59.4*	-6.3%
Cc1ccc(-n2ncc3c2CC(C)(C)CC3NC(=O)C2CCOCC2)cc1 (centres undefined)	12.3%	-1.3%	-4.3	-8.4%	-1.6	16.0%
CCN(CC)Cc1c(-c2ccccc2)[nH]c2ccc(C)cc2c1=O	5.5%	u	34.9*	x	29.3*	7.6%
O=S(=O)(c1ccc(F)c(F)c1)N1CCN(S(=O)(=O)c2cccs2)CC1	1.2%	38.3%	1.3	120.3%	-2.8	1.2%
CCCc1nn(C)c(C(=O)Nc2cccc3ccccc23)c1Cl	-29.1%	-18.1%	35.5*	7.0%	12.3	31.1%
COc1ccc(/C=C2/C(=N)N3N=C(CC(=O)N4CCCC4)SC3=NC2=O)cc1OC	12.4%	22.1%	-6.1	15.7%	-3.7	26.3%
CCCCN1C(=O)C(CC(=O)NCCCCc2ccccc2)CC(C(=O)N(C)C)=C1C (centres undefined)	x	x	x	x	x	-6.6%
COc1ccc(C(=O)Cn2nnc(-c3ccccc3NC(=O)C3CC3)n2)cc1	-13.3%	u	52.1	11.7µM*	18.1*	-10.7%
O=C(CCNC(=O)c1ccc([N+](=O)[O-])cc1)NCc1ccco1	15.5%	-32.3%	x	-21.7%	x	9.9%
Cc1ccc(S(=O)(=O)Cn2nnnc2CN(Cc2ccco2)CC2CCCO2)cc1 (centres undefined)	11.7%	4.15µM*	0.8	u	-2.2	0.0%
C[C@H]1CN([C@@H](C)CO)C(=O)c2cc(Br)cnc2O[C@H]1CN(C)C(=O)C1CC1	x	x	x	x	x	-5.2%
CC(C)(C)c1ccc(/C=N/N2C(=O)CSC2=S)cc1	9.5%	-8.1%	29.7	2.9%	15.8*	31.8%
O=[N+]([O-])c1ccc(NCc2ccccc2)nc1	2.4%	-4.8%	56.5*	72.9%	54.6*	-4.1%
Cc1ccc(C(=O)OCC(=O)NCc2cccs2)c(C)c1	-16.5%	61.2%	112.5*	44.9%	41.2*	31.8%
SMILES	HCV inhibitor	Pf growth 96h	Shiga toxin inh	Pf growth 48h	CHX counter	AMA1-RON2 inh
CC(=O)N1CCc2cc(S(=O)(=O)NCC(=O)NCc3ccc(F)cc3)ccc21	3.6%	-13.3%	-13.2	u	6.2	-1.6%
O=C(NCCc1ccccc1)C1CCCN(S(=O)(=O)c2cccc3nsnc23)C1 (centres undefined)	-20.8%	1.17µM*	-9.8	-16.6%	-7.0	-8.1%
CCCCCCCNC(=O)C1(CC2CC(c3cccc(Br)c3)=NO2)CCN(C(=O)OC(C)(C)C)CC1 (centres undefined)	-17.1%	4.65µM*	15.4	u	15.2*	-2.7%
CC(c1ccccc1)c1nnc(NC(=O)c2ccc3c(c2)OCO3)s1 (centres undefined)	-27.1%	41.7%	5.2	u	8.2	0.6%
COc1ccc([N+](=O)[O-])c(OC)c1C(=O)NC(=O)Nc1c(F)c(F)c(F)c(F)c1F	0.5%	4.65µM*	-3.5	x	-3.4	-0.7%
CN(CCOc1ccc(Cl)c(Cl)c1)Cc1ccccc1	-7.0%	u	x	7.1%	-2.5	u
C/C(CC(=O)NC1CCCCC1)=N\NC(=O)c1ccccc1C	25.1%	u	63.4*	27.5%	13.6	47.0%
CC(C)C[C@H]1CNC(=S)N1CC1CCCN1C[C@H](Cc1ccc(O)cc1)N1C[C@H](Cc2ccccc2)N(CC2CCCCC2)C1=S (some centres undefined)	11.2µM*	x	x	x	x	4.1%
Cc1ccc(N/N=C(\C#N)C(=O)c2ccsc2)cc1	9.9%	90.2%	54.7	u	21.0*	-27.0%
Cc1cccc(NC(=O)CSc2nc(=O)n(CCCN3CCOCC3)c3c2CCCC3)c1	10.2%	u	x	u	x	16.1%
CCN(c1ccc2c(c1)OCO2)S(=O)(=O)c1cc(Br)cc2c1N(C(C)=O)CC2	-16.3%	9.28µM*	15.0	u	-2.6	17.6%
CC(C)S(=O)(=O)c1csc(C(=O)NNC(=O)Nc2ccccc2)c1Cl	1.6%	-6.4%	7.5	31.6%	-2.7	56.1%
COc1ccc(S(=O)(=O)Nc2ccccc2C(=O)NCc2ccco2)cc1	5.2%	-11.9%	-8.6	x	2.1	0.0%
Cc1ccc(NC(=O)N(Cc2cc3cc(C)cc(C)c3[nH]c2=O)CC2COCCO2)cc1 (centres undefined)	u	u	-7.2	10.0%	-6.4	6.3%
CCOc1cc(/C=N\Nc2nc(-c3ccc(C)cc3)c(NC(C)=O)s2)ccc1O	u	u	23.5	8.28µM*	2.0	31.7%
COc1ccc(N(C(=O)c2ccccc2OC)C2C=CS(=O)(=O)C2)c(OC)c1 (centres undefined)	7.5%	11.2%	-8.5	1.5%	-5.6	7.8%
CCCC(=O)Nc1nc2c(OC)ccc(OC)c2s1	8.91µM*	16.8%	-8.7	x	-3.9	-5.6%
COc1ccc(N2CCN(C(=O)Cc3ccc(Cl)cc3)CC2)cc1	-26.9%	88.8%	-5.7	-10.0%	-3.7	17.8µM*
O=C(Cc1c(F)cccc1Cl)NNC(=O)c1ccccc1Cl	0.1%	-4.6%	x	-1.6%	x	94.1%
O=C(NCc1ccccn1)C1CCC(=O)N1C1CCCCC1 (centres undefined)	u	1.85µM*	-1.8	x	-5.8	106.4%
O=C(Cn1nc(C(=O)O)c2ccccc2c1=O)Nc1ccc2c(c1)C(=O)c1ccccc1C2=O	x	131.7%	44.0	73.5%	23.9*	x
N#C/C(=N\Nc1cccc(Cl)c1)C(=O)c1ccccc1	u	162.9%	23.4	9.7%	13.2	-12.9%

From PubChem BioAssay
